An excerpt weighted towards active compounds, which were near 1.7% of everything screened.
HEK293 tox – qHTS of GLP-1 Receptor Inverse Agonists: Cytotox Screen | HEK293 cAMP-luciferase reporter cells, luminescence, 24 h | Potency, µM (titrated, usually from 38.3 µM), without a hit: at the highest dose activity change, negative = inhibition, usual class: inhibitors | 0.13% of 410,000 active | AID 624418, 2012;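 note: loss of luciferase light is scored as toxicity; potency is the fitted concentration of half-maximal effect; % is set by controls: 0 for no effect and ±100 for the full control effect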
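MLSMR compounds, 24 hr on cells at 37 deg C/5% CO2; luminescence after luciferase reagent (12 min RT). Inhibition counted as the undesired cytotoxic outcome.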
Pin1 inh – qHTS Assay to Find Inhibitors of Pin1. Peptidyl-prolyl cis-trans isomerase NIMA-interacting 1 (Homo sapiens), Q13526. Pin1 FP peptide displacement, HiFluor488, 10 min. Potency, µM (doses to about 115 µM), inactives show at the highest dose activity, negative = inhibition, most hits filed as inhibitors. 0.009% of 390,000 active; active = well fitted inhibition curve with a large enough effect in the polarisation, with a control signal flat, not every such curve was filed as active; inconclusive = small, poorly fitted or top-dose-only effect, or effect the other way, or a change in a side signal; inactive = no such curve, though single readings can be large or run the other way; the % refers to the polarisation; note: potency is the fitted concentration of half-maximal effect; % is set by controls: 0 for no effect and ±100 for the full control effect
PTHR1 agonist – qHTS for PTHR1 Agonists: Primary Screen; Parathyroid hormone/parathyroid hormone-related peptide receptor (Homo sapiens), Q03431; HEK293 GP2 PTHR1 cells, GloSensor cAMP luminescence, 1 h; Potency, µM (titrated, usually from 115 µM), without a hit: at the highest dose activation, most hits filed as activators; 0.075% of 410,000 active; AID 743266, 2014; note: potency is the fitted concentration of half-maximal effect; nearly all actives have a fitted effect of over 55% in size
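HEK-293-derived GP2 cells expressing PTHR1 and a GloSensor cAMP reporter, 3,000/well, plated overnight, given luciferin plus IBMX (each 0.5 mM as added) for 1 h at 37 °C, then compound for 1 h at 37 °C. Luminescence was read after 15 min at room temperature.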
miR-21 act – qHTS Assay for Modulators of miRNAs and/orActivators of miR-21; Potency, µM (doses to about 38.3 µM), for the others: at the top dose activity change, positive = activation, hits mostly activators; 340,000 tested, under 10 active; AID 2288, 2010; HeLa miR-21 FLuc reporter, luciferase, 48 h;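 note: % of control where 0% means no effect; miR-21 action dims this reporter so a rising signal means less miR-21 action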
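HeLa cells endogenously expressing miR-21, stably carrying CMV-driven firefly luciferase with a downstream miR-21 binding site, 2000 cells/well. Titrations up to approximately 40 uM, 48 hours; luciferase luminescence read.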
GLP-1R agonist – qHTS of GLP-1 Receptor Agonists. HEK293 GLP-1R CRE-luciferase, luminescence, 4-6 h; cells express a hypersensitive GLP-1R form. Potency, µM (highest dose often 45.6 µM), without a hit: at the highest dose activation, hits mostly activators. 0.007% of 380,000 active; note: potency is the fitted concentration of half-maximal effect; % of control where 0% means no effect
Target sequence (P43220 whole entry, looked up): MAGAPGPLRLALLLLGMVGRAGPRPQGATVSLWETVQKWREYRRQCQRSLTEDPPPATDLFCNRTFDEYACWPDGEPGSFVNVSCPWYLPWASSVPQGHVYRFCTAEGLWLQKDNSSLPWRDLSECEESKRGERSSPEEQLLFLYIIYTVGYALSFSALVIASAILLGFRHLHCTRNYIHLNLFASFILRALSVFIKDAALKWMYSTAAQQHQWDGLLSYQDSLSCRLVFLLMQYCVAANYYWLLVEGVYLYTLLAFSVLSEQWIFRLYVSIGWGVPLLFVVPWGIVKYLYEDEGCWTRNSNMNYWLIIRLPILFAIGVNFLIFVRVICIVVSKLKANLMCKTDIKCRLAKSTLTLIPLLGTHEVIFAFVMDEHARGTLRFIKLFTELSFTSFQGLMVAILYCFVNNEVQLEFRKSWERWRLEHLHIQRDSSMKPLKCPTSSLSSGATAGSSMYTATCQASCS
GLP-1R inv ag – qHTS of GLP-1 Receptor Inverse Agonists (Inhibition Mode); HEK293 GLP-1R CRE-luciferase, luminescence, 24 h; GLP-1R form is constitutively active; AID 624417, 2012; Potency, µM (titrated, usually from 38.3 µM), for inactives: top-dose activity change, negative = inhibition, most hits filed as inhibitors; Glucagon-like peptide 1 receptor (Homo sapiens), P43220; 1.6% of 410,000 active; note: potency is the fitted concentration of half-maximal effect; % is set by controls: 0 for no effect and ±100 for the full control effect; nearly all actives have a fitted effect of over 55% in size
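Inverse agonists were sought by their lowering of basal cAMP reporter luciferase output in HEK293 cells stably carrying constitutively active human GLP-1R, after 24 h compound treatment.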
Numbers without * were called inactive; i = inactive; ? = inconclusive; · = not tested or not shown; [ ] = another dose, or the depositor's remark. Unless noted, calls come from the whole dose curve; as a rule, active = well fitted curve in the direction sought with a large enough effect; inconclusive = small, poorly fitted or top-dose-only effect, or another doubt; inactive = no such curve, though single readings can be large; an effect the other way counts as inactive or inconclusive.

SMILES	HEK293 tox	Pin1 inh	PTHR1 agonist	miR-21 act	GLP-1R agonist	GLP-1R inv ag
CC(C1CC1)N(Cc1ccccc1)C(=S)Nc1cccc(C(F)(F)F)c1 (stereo not given)	-8%	1%	-25%	10%	1%	10µM*
CCCC(=O)Nc1ccc2c(c1)c1ccccc1n2CC	6%	0%	-25%	6%	1%	-19%
O=C(NCc1ccc(F)cc1)c1c(O)nc2ccccn2c1=O	1%	5%	-8%	-5%	-4%	-26%
Cc1cc(C(=O)COC(=O)Cc2n[nH]c(=O)c3ccccc23)c(C)n1-c1cccc(C(F)(F)F)c1	-20%	36%	-24%	19%	-1%	7.1µM*
CCOc1cccc(C2C=C(c3ccc4c(c3)OCO4)NC(c3cccc(Br)c3)N2)c1O (stereo not given)	·	0%	·	·	·	·
O=C(NC(NC(=O)c1ccccc1)c1cccc([N+](=O)[O-])c1)c1ccccc1	-3%	3%	i	-8%	12%	11%
NS(=O)(=O)c1ccc(CCNC(=O)c2cc(-c3ccc(Br)cc3)nc3ccccc23)cc1	11µM*	15%	-29%	10%	-1%	?
Cc1c(P(=S)(c2ccccc2)c2ccccc2)c2ccccc2n1CCc1ccccc1	·	-3%	·	·	·	·
Cc1cccc(C(=O)O/N=C(\N)c2ccccn2)c1	?	-3%	-26%	?	-3%	2µM*
Cc1ccccc1Nc1c(-c2ccc(N3CCOCC3)cc2)nc2ccc(Cl)cn12	16%	3%	-9%	-9%	·	10µM*
COCC(=O)Oc1cc(-c2ccc(C)cc2C)c(OC(=O)COC)c(-c2ccc(C)cc2C)c1	-17%	·	-57%	·	1%	2.5µM*
CN1CCN(CCOc2ccc(Cc3ccccc3)cc2)CC1	-1%	-4%	i	-5%	7%	11µM*
N/C(=N\OC(=O)c1cccc(F)c1)c1ccccn1	4%	-9%	i	6%	-3%	9%
O=C(CN1C(=O)NC(c2ccccc2)(c2ccccc2)C1=O)NCc1ccccc1	-9%	4%	-17%	·	-4%	?
O=C(c1ccncc1)N(c1ccc2oc3c(c2c1)CCCC3)S(=O)(=O)c1cccc([N+](=O)[O-])c1	-3%	2%	-10%	-6%	-20%	10%
CCCCCCC[C@@H](C/C=C/CCC(=O)N(C)C/C(=C/Cl)C/C(=C\C(=O)N1CC(OC)=CC1=O)OC)OC	2%	10%	-51%	·	-3%	-27%
O=C1C2=C(C(=O)c3ccccc31)C1O[C@](CCCCN3C(=O)c4ccccc4C3=O)(Cc3c1ccc1ccccc31)O2	·	·	·	0%[7.66 µM]	·	·
Cc1[nH]c2ccccc2c1SCCNC(=O)c1ccc(Br)o1	-21%	?	-10%[57.5 µM]	7%	3%	11µM*
Cc1ccc(S(=O)(=O)Nc2cccc(C(=O)NC3CCN(Cc4ccccc4)CC3)c2)cc1F	?	1%	-41%	·	-7%	?
CCC[C@H]1CN(c2ccc(Br)cc2)C(=O)[C@@H]1CC(=O)Nc1ccc(OC)cc1	-8%	·	-73%	·	-2%	7.9µM*
Cc1cc2c(s1)c1cnn(Cc3c(Cl)ccc(C)c3F)c(=O)c1n2C	·	90%	·	·	·	·
CCOC(=O)c1c(NC(=O)/C=C/C(=O)O)sc(C)c1-c1ccc(Cl)cc1	?	19%	-86%	12%	-5%	5µM*
COc1ccc(S(=O)(=O)N(C(=O)c2ccncc2)c2ccc3oc4c(c3c2)CCCC4)cc1	?	26%	-1%	22%	-14%	10µM*
